From PubChem
Lassa entry inh: Lassa virus entry inhibition | Lassa virus pseudotype entry inhibition, cell reporter | Potency, µM (series often up to 37.9 µM), inactives show at the highest dose activity change, negative = inhibition, usual class: inhibitors | actives 1.2% (n = 300,000); calls by dose curve; tested in HEK293 cells; note: potency is the fitted concentration of half-maximal effect; % is set by controls: 0 for no effect and ±100 for the full control effect; nearly all actives have a fitted effect of over 50% in size
MARV entry inh: blocks Marburg virus binding to or entry into cells. Marburg virus pseudotyped entry inhibition, cell reporter. Potency, µM (top dose mostly 37.8 µM), without a hit: at the top dose activity change, negative = inhibition, actives largely listed as inhibitors. actives 1.8% (n = 300,000). AID 540276; calls by dose curve; tested in HEK293 cells; note: potency is the fitted concentration of half-maximal effect; % is set by controls: 0 for no effect and ±100 for the full control effect
VACV Venus inh: vaccinia inhibition (Venus reporter). Vaccinia virus Venus reporter expression, fluorescence. Potency, µM (series often up to 36.5 µM), for the others: at the highest dose activity change, negative = inhibition, hits mostly inhibitors. actives 0.46% (n = 330,000). AID 720580; calls by dose curve; tested in A549 cells; note: potency is the fitted concentration of half-maximal effect; % is set by controls: 0 for no effect and ±100 for the full control effect; nearly all actives have a fitted effect of over 30% in size
VACV mCherry inh: vaccinia inhibition (mCherry reporter); actives 0.63% (n = 310,000); Vaccinia virus mCherry reporter infection, fluorescence; Potency, µM (series often up to 36.5 µM), inactives show top-dose activity change, negative = inhibition, hits mostly inhibitors; AID 720579; calls by dose curve; tested in A549 cells; note: potency is the fitted concentration of half-maximal effect; % is set by controls: 0 for no effect and ±100 for the full control effect; nearly all actives have a fitted effect of over 35% in size
Shiga inhibitor: inhibitors of Shiga toxin in Vero cells | Vero cells, Shiga toxin protein synthesis inhibition reporter | inhibition, % at 38.7 µM | actives 9.2% (n = 290,000) | AID 2315; in the data active = inhibition mostly above about 28%, no sharp cut-off; inactive = mostly below about 43%; note: 0% is about no effect
CHX counter: affects cycloheximide protein synthesis inhibition readout, counter-screen; cell reporter, cycloheximide protein synthesis inhibition counterscreen; max response, %; actives 12% (n = 300,000); in the data active = max response mostly above about 13%, no sharp cut-off; inactive = mostly below about 14%; note: read at 38.3 µM for the half of the compounds with a filed dose; 0% is about no effect
Active calls of the source: *; i = inactive; ? = inconclusive; . = no result given; + = active, no number; [ ] = dose if it differs, or a comment. The entries come from a sample that favours hits as a whole.

SMILES | Lassa entry inh | MARV entry inh | VACV Venus inh | VACV mCherry inh | Shiga inhibitor | CHX counter
O=C(Cn1nnc2c(cnn2-c2ccc(F)cc2)c1=O)OC1CCCCC1 | 17% | 1%[46.1 µM] | -23% | -23% | 64 | 28*
CCc1nnc(NC(=O)C2CCCN(S(=O)(=O)c3ccc(OC)cc3)C2)s1 (configuration not stated) | -19% | -23%[14.2 µM] | 7% | -16% | 72* | 38*
CCN(CC)CCCN1C(=O)C(O)=C(C(=O)c2ccc(C)o2)[C@@H]1c1ccc(C)o1 | . | 8% | . | . | . | .
Cc1ccc2c(c1)-c1nc(-c3ccccc3)cc(-c3ccccc3)c1CO2 | 7%[46.1 µM] | ? | 0% | 3% | . | .
CCC(=O)N(CC(=O)Nc1sc(C)c(C)c1C(N)=O)C1CCCC1 | 4% | -15%[46.1 µM] | -2% | -5% | 20 | 3
COc1cccc(C(=O)N(Cc2cc3cc4c(cc3nc2N(C)C)OCO4)CC2CCCO2)c1 (configuration not stated) | . | . | 3% | 8% | . | .
Cc1cc(C)n(-c2ccc(C(=O)NC(C)C)cc2)n1 | 6% | 20% | -10% | -18% | 5 | -1
Cc1cc2ncn(C(=O)N3CCCCC3)c2cc1C | ? | 6% | -3% | -3% | 36 | 13
O=C1Oc2ccccc2C(=O)/C1=C\N1CCN(c2ccccc2)CC1 | -11% | -13%[46.1 µM] | -23% | ? | 10 | 26*
FC(F)(F)c1ccc(NC(=S)NC2CCCCC2)cc1 | ? | ? | -27% | ? | 82* | 44*
COC(=O)c1ccc(NC(=O)Nc2ccc(OC)cc2)cc1 | -16%[46.1 µM] | ? | 2% | i | 60* | 24
CCOc1ccccc1C(=O)Nc1cc(-c2nc3cccnc3s2)ccc1C | -1%[46.1 µM] | . | -3% | 0% | . | .
CN(C)c1ccc(N=Nc2ccccc2C(=O)OCC(=O)N2CCCC2)cc1 | -1% | -26% | -7% | -8% | 11 | 2
CN(C)c1cc(N2CCOCC2)nc(C#N)n1 | . | . | -14% | -22% | . | .
COCCn1c(C)cc(C2=NNC(=NC3CC3)SC2)c1C | 0.32µM* | 0.32µM* | -4% | i | -37 | -16
O=C(NCCN1CCOCC1)c1c(O)nc2sccn2c1=O | 1% | 0%[46.1 µM] | 4% | -14% | . | .
O=C(c1ccc2c(=O)n3c(nc2c1)CCCCC3)N1CCN(C(c2ccccc2)c2ccccc2)CC1 | 16µM* | ? | . | . | -2 | -2
Cc1cc(SCC(=O)N/N=C/c2ccc(O)c(O)c2O)c(C)cc1Br | ? | 1% | ? | 13µM* | -17 | -3
N#CC(C(=O)c1ccco1)c1ccccn1 (configuration not stated) | 13% | ? | -15% | -29% | 26 | 17*
CCCC(=O)C1=C(c2cccc(OC)c2)N(C(=O)CCC)n2c(C)nnc2S1 | -10%[46.1 µM] | . | -24% | ? | . | .
COc1ccc(C[C@H](N)C(=O)N[C@H]2[C@@H](O)[C@H](n3cnc4c(N(C)C)ncnc43)O[C@@H]2CO)cc1 | . | . | 1.6µM* | 1.3µM* | . | .
COc1ccc2[nH]c(-c3ccc(F)cc3F)cc(=O)c2c1 | . | . | . | . | + | 26*
O=C(Nc1ccc(Oc2ccccc2)cc1)C1CCN(S(=O)(=O)c2ccccc2)CC1 | -1%[46.1 µM] | 3%[46.1 µM] | ? | ? | . | .
CCC1CCc2sc(C(=O)N3CCN(c4ccccn4)CC3)cc2C1 (configuration not stated) | -9% | 18% | -5% | -13% | . | .
CCc1cccc(C)c1NC(=O)C1CCCO1 (configuration not stated) | 3% | -2% | -13% | . | 8 | -2
SMILES | Lassa entry inh | MARV entry inh | VACV Venus inh | VACV mCherry inh | Shiga inhibitor | CHX counter
O=C(NCc1cccc(F)c1)c1ccc(NC(=O)c2nsc3ccccc23)cc1 | 20%[46.1 µM] | . | -9% | -9% | . | .
O=C(O)C1CCN(C(=O)CSc2nc3ccccc3s2)CC1 | -1% | 5%[46.1 µM] | -3% | 1% | -11 | -11
C/C(=N/Nc1ccc(C(=O)O)cc1)c1ccc(O)c(O)c1O | 20% | 5% | 13% | -7% | 84* | 51*
Cc1ccc(CNCC(=O)Nc2ccc(C)cc2Br)cc1 | -11% | -5% | -10% | -16% | -11 | 17
O=C(NCCc1ccccc1)c1nc2nc(-c3cccs3)cc(C(F)(F)F)n2n1 | -4% | ? | -22% | -20% | + | 41*
CCN(c1ccccc1)S(=O)(=O)c1ccc(C(=O)NC2CCN(Cc3ccccc3)CC2)cc1 | ? | 0.71µM* | ? | ? | . | .
COc1ccc2c(c1)Cc1sc(NC(=O)c3cccs3)nc1-2 | 38% | ? | . | . | 149* | 74*
O=C(c1c[nH]c(C(=O)N2CCN(Cc3ccccc3)CC2)c1)C1CCCCC1 | . | . | . | . | 51* | 24
CC(C)(C)C(=O)Nc1nnc(SCc2ccc(F)cc2)s1 | 4% | 0% | . | . | 42 | 22*
CCOC(=O)C1CCN(S(=O)(=O)c2ccc(-c3nc4ccccc4s3)s2)CC1 | -4% | ? | -5% | . | 69* | 45*
CCn1ncc(Br)c1C(=O)Nc1ccc(-c2ccno2)cc1 | . | . | 13%[7.34 µM] | 12%[7.34 µM] | 7 | 9.8*
Cc1ccc(-c2nnc3sc(CCc4ccccc4)nn23)cc1 | 5% | 17% | -1% | ? | 47* | 19*
O=C(Nc1ccc(F)cc1)c1cnccn1 | . | . | -6% | i | . | .
Cc1cc(NC(=O)/C=C/c2ccccc2Cl)no1 | 14% | 4% | -4% | -11% | 67* | 23*
CC(Oc1ccc(Cl)cc1Cl)C(=O)OCn1nnc2ccccc2c1=O (configuration not stated) | -10% | 1% | -3% | -14% | -14 | -6
O=CN1CCN(C(C(=O)NC2CCCC2)c2cc3c(cc2[N+](=O)[O-])OCO3)CC1 (configuration not stated) | . | 21%[46.1 µM] | -12% | -5% | 9 | 10
O=C(Cc1ccc2c(c1)OCO2)N1CCOc2ccc(CN3CCOCC3)cc2C1 | . | . | 12% | -3% | . | .
Cc1oc2ccc(OCc3ccccc3Cl)cc2c1C(=O)O | . | . | . | . | -3 | -1
Cc1nnnn1/C(=C\c1ccccc1)C(=O)OCC(=O)N(C)C1CCS(=O)(=O)C1 (configuration not stated) | -1% | -30%[46.1 µM] | -2% | -3% | 4 | -3
CC1CCC(NC(=O)CC(C)(C)Cc2nc3ccccc3c(=O)[nH]2)CC1 (configuration not stated) | -26% | ? | -20% | -2% | 51 | 16*
O=C(CSc1nnc(SCc2ccccc2)s1)N/N=C/c1c(Cl)cccc1Cl | -5% | ? | ? | -21% | 0 | 4
CCOc1ccc(NC(=O)Nc2ccc(Cc3ccncc3)cc2)cc1 | -1%[46.1 µM] | ? | -5% | -10% | -26 | -5
COc1ccc(NS(=O)(=O)c2ccc3c(c2)n(C)c(=O)c(=O)n3C)cc1Cl | 13%[46.1 µM] | ? | 0% | -9% | . | .
COc1cc(=O)n2c(c1C(=O)NCc1ccc3c(c1)OCO3)CCN(C(=O)c1ccccc1F)CC2 | . | . | 4% | -9% | . | .
Oc1ccccc1N=Cc1c(O)ccc2oc3c(c12)CCCC3 | . | . | . | . | 10 | 8
CCOC(=O)c1sc(N=NC2=C(O)CCCC2=O)c(C(=O)OCC)c1C | -1% | 18% | -20% | -4% | 16 | 18*
Cc1ccc(NC(=O)CCC(=O)c2ccc(F)cc2)cc1Cl | -11% | 20% | -22% | . | -3 | -2
Cc1ccc(C(=O)/C=C/c2ccco2)c(O)c1 | 1% | ? | -6% | -14% | 56* | 37*
